Screens from PubChem.
PfHsp90 yeast 2 – reduces growth (ATP signal) of yeast expressing P. falciparum Hsp90; S. cerevisiae expressing PfHsp90, BacTiter-Glo ATP, 48 h; yeast lacking PDR1 and PDR3 efflux regulators; inhibition, % at 9.4 µM; 310,000 tested, 0.32% active; AID 504621;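 active = every replicate shows inhibition above about 80%, whatever the replicate mean, limit read from the data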;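 also: 0% = DMSO neutral controls and 100% = 20 µM radicicol positive controls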
tim23-1 inh – growth inhibitors of tim23-1 mutant yeast; S. cerevisiae tim23-1 growth, BacTiter-Glo luminescence, 24 h; inhibition, % at 20 µM; 330,000 tested, 1.3% active; AID 463212;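 active = growth inhibition of the mutant yeast at or above 50%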;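 also: temperature-sensitive mutant grown at 25 °C; plate controls were DMSO-treated mutant yeast for no effect and medium wells lacking yeast for full effect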
SKKanGAS inh – inhibitors of SKKanGAS S. pyogenes growth in kanamycin (SK-promoter or general growth effect); BacTiter-Glo, 6 h; inhibition, % at 7.5 µM; 300,000 tested, 1.3% active; AID 1662;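 active = mean replicate score, as percent of positive control median, at least 50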;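 also: strain carries kanamycin resistance gene driven by streptokinase promoter and grows in 40 µg/ml kanamycin; loss of luminescence reflects streptokinase promoter inhibition or plain growth inhibition; 0% = median of DMSO wells and 100% = positive control at its reference dose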
TIM10 inh – TIM10 yeast growth inhibition; S. cerevisiae TIM10 strain growth, BacTiter-Glo luminescence, 24 h; inhibition, % at 10 µM; 330,000 tested, 1.4% active; AID 463195;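 active = inhibition of 40% or more at the single tested concentration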;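 also: wild-type TIM10 isogenic control strain grown at permissive 25 °C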
tim10-1 inh – growth inhibitors of tim10-1 mutant yeast; S. cerevisiae tim10-1 ts strain growth, BacTiter-Glo, 24 h; inhibition, % at 20 µM; 330,000 tested, 2.2% active; AID 463190;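 active = inhibition of at least 40%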;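 also: mutant grown at 25 °C; 0% = DMSO wells with yeast and 100% = wells holding no yeast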
ATG4B inh – ATG4B (human) cysteine protease inhibition; inhibition, % at 8.33 µM; ATG4B cleavage of LC3-PLA2, NBD-HPC fluorescence, 1 h; 340,000 tested, 0.51% active; AID 504462; in the data active = inhibition above about 40%
Target sequence (Q9Y4P1 whole entry, looked up): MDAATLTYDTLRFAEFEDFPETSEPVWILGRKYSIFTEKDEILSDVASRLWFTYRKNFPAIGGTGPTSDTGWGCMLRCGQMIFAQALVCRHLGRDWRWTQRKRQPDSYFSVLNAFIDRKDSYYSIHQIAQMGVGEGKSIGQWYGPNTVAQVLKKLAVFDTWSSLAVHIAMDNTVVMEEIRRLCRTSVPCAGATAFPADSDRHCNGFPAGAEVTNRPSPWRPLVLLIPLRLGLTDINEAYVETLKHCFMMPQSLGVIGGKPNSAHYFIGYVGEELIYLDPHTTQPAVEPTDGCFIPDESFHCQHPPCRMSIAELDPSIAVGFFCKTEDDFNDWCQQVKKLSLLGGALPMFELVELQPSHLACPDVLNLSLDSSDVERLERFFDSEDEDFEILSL
* marks the source's active call; other numbers are inactive results; · = not tested or not shown. In the library only some 4.7% were active in any assay of this set; here they are far more common.

SMILES	PfHsp90 yeast 2	tim23-1 inh	SKKanGAS inh	TIM10 inh	tim10-1 inh	ATG4B inh
CCOc1ccc(/C=N/NC(=O)Cc2csc(Nc3cccc(C(F)(F)F)c3)n2)cc1	-28	24	80*	12	20	-2
Cc1cc(C(=O)COC(=O)c2ccc3c(c2)OCO3)c(C)n1CC1CCCO1 (stereo not given)	-5	36	5	12	19	-9
CCCCN(CCCC)C1=Nc2ccccc2N/C1=C(/C#N)C(=O)OCC	-24	25	72*	15	16	-1
CCn1c(SCc2ccccc2Cl)nc2ccccc21	11	43	74*	5	33	38
COc1ccc(-c2noc(-c3ccc(Cl)cc3)n2)cc1	·	-3	1	-1	16	-8
O=C(O)CSc1nnc(COc2ccccc2)n1-c1ccccc1	35	6	1	-9	-4	1
CCn1c(CNc2ccc(Cl)cc2)nnc1SCc1ccc(Cl)cc1	127*	44	-3	17	9	-9
CC(C)(C)C(=O)NC(NC(=S)Nc1sc2c(c1C#N)CCCC2)C(Cl)(Cl)Cl (stereo not given)	-5	6	50*	12	29	7
C=C(C)COc1ccc(-c2nc(N)ncc2Oc2ccc(OC)cc2)c(O)c1	-11	24	58*	18	29	2
Cc1nc(CSc2nnc(Nc3cccc(C)c3C)s2)cs1	22	30	-15	28	30	4
O=C(Nc1nc(-c2ccccn2)cs1)c1ccc(-c2ccccc2F)o1	96*	23	·	21	39	-37
CCCCc1oc2ccccc2c1C(=O)c1cc(I)c(OCCN(CC)CC)c(I)c1	-89	·	106*	15	17	1
COc1cc(/C(C)=C/c2ccccc2)c2c(c1)oc1ccccc12	·	·	55*	·	·	·
O=C(O)c1ccc(CNCc2ccc(Cl)cc2Cl)cc1	-10	-14	0	-1	-23	1
COc1ccc(S(=O)(=O)Nc2ccccc2C(=O)Nc2nc(-c3ccc(F)cc3)cs2)cc1OC	-10	36	36	29	31	20
COc1cccc(NC(=S)NNC(=O)CCn2cc([N+](=O)[O-])cn2)c1	1	0	3	-4	-8	0
CCCc1nc2oc3c(Cl)ncnc3c2c2c1CCCC2	25	43	53*	33	22	7
Cc1ccc(S(=O)(=O)CC(=O)Nc2ncc([N+](=O)[O-])s2)cc1	-4	7	9	14	-8	1
C/C(N)=C(/C#N)C(=O)COC(=O)c1cc(-c2cccc3ccccc23)nc2ccccc12	-9	23	62*	24	28	-11
CC(=O)c1sc(-c2ccccc2Cl)nc1C	-14	5	-7	6	10	-2
CCNS(=O)(=O)c1ccc(C(=O)Nc2ccccc2)cc1	-16	5	-2	-3	5	-1
CN(Cc1ccccc1)C(=O)c1cccc(NC(=O)Cc2ccc(NC(=O)C3CCN(C(=O)CCc4ccccc4)CC3)cc2)c1	5	·	·	·	·	-17
COc1ccc2nc(NNC(=O)c3cc(=O)c4ccccc4o3)sc2c1	-18	23	50*	-30	21	5
Cc1nc2ccccc2c(=O)n1/N=C/c1ccc2ccccc2c1O	32	12	55*	16	8	-7
CCCC(=O)NC1=C(Cl)C(=O)c2ccccc2C1=O	146*	·	·	·	·	9
COc1ccc(NC(C)C(=O)N/N=C/c2c(O)ccc3ccccc23)cc1 (stereo not given)	15	13	97*	9	-16	-6
COc1ccc(/C=C/c2ccc3cccc(O)c3n2)cc1Br	-1	-5	93*	10	18	1
O=C(Nc1nc2ccccc2n1Cc1ccccc1)c1ccco1	-51	8	55*	-2	-2	-1
